Bst PK mod = Pyruvate Kinase; purified pyruvate kinase, luminescence ATP production; ribose 5-phosphate activator present at AC10; Potency, µM; hit rate 1.2% among 51,000; AID 361, 2006; in the data active = potency below about 11 µM; inconclusive = mostly about 12 µM to 25 µM;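 the screen sought inhibitors and activators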
ERK AVP block = qHTS Assay for Inhibitors of the ERK Signaling Pathway using a Homogeneous Screening Assay; HEK293-V1b, vasopressin-stimulated pERK AlphaScreen; Potency, µM (highest dose often 57.5 µM), usual class: inhibitors; hit rate 0.99% among 72,000; also: nearly all actives have a fitted effect of over 55% in size
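Overnight-seeded V1b-HEK293 cells in 1% FBS got compound, then vasopressin (25 nM final, 5 min, 37C), then lysis buffer. AlphaScreen detection of phospho-ERK; activity normalized to basal and full-stimulation controls.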
FLuc inh = qHTS Assay for Inhibitors of Firefly Luciferase | Luciferin 4-monooxygenase (Photinus pyralis), P08659 | purified firefly luciferase, luminescence, 8 min | Potency, µM (doses to about 57.1 µM), most hits filed as inhibitors | hit rate 2.2% among 72,000; also: nearly all actives have a fitted effect of over 40% in size
Target sequence (P08659 whole entry, looked up): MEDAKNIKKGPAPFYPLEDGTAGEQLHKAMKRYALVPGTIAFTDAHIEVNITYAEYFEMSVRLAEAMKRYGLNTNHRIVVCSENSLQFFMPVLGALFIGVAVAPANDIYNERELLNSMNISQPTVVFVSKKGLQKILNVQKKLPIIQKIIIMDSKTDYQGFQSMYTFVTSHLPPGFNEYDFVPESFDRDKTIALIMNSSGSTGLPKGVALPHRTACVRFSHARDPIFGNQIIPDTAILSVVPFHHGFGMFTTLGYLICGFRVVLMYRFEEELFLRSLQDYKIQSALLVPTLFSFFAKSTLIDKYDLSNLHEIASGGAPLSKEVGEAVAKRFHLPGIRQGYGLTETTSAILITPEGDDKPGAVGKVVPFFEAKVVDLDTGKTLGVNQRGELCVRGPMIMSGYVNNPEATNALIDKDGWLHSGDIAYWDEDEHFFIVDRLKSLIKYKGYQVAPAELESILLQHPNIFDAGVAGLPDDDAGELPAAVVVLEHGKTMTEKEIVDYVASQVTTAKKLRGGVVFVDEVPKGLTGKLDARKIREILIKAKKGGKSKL
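Substrate buffer containing 10 uM ATP (pH 7.2 imidazole, Mg2+, KCl, detergent, BSA) is dispensed, compound pinned in, then luciferase/luciferin detector mix added. After 8 min at ambient temperature, light output is measured.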
TSHR ag = qHTS Assay for Agonists of the Thyroid Stimulating Hormone Receptor | Thyrotropin receptor (Homo sapiens), P16473 | hit rate 0.48% among 73,000 | HEK293-CNG-TSHR cells (CNG channel as cAMP sensor), membrane potential dye, cAMP | Potency, µM (highest dose often 57.1 µM), hits mostly activators; active = well fitted activation curve with a large enough effect in the main read-out, with a control signal flat, not every such curve was filed as active; inconclusive = small, poorly fitted or top-dose-only effect, or a change in a side signal; inactive = no such curve, though single readings can be large or run the other way; reference of the percent scale not stated here;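 also: the control signal comes from parental cells without the receptor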
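HEK 293 cells stably expressing TSHR and a cAMP-gated CNG channel; parental CNG-only cells as counterscreen. Cells preloaded 60 min with membrane potential dye plus 100 uM RO 20-1724, then compound 30 min; fluorescence read at 590 nm.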
HEK293 cAMP ctrl = qHTS Assay for Agonists of the Thyroid Stimulating Hormone Receptor: Activators of Intracellular cAMP Concentrations in Parental HEK 293; Potency, µM (titrated, usually from 57.1 µM), most hits filed as activators; hit rate 2.5% among 73,000; parental HEK293 CNG cAMP sensor, membrane potential fluorescence; also: nearly all actives have a fitted effect of over 55% in size
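Counterscreen for endogenous-receptor signalling: CNG-channel HEK 293 cells report cAMP rise by membrane depolarization. After 60 min dye equilibration with 100 uM RO 20-1724, compounds incubated 30 min before bottom-read fluorescence at 590 nm.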
Tau filament bind = qHTS Assay for Tau Filament Binding. AID 596, 2007. Microtubule-associated protein tau (Homo sapiens), P10636. Potency, µM (top dose mostly 57.1 µM). hit rate 2% among 71,000. recombinant tau filaments, thioflavin S fluorescence, 15 h; filaments grown with octadecylsulfate alongside compound;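 also: actives lower thioflavin S fluorescence by blocking filaments or displacing dye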
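ThS-based fibril read: tau 1 uM final, inducer ODS 30 uM final, 37 C for 15 h, ex 450/em 510 nm.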
Each line names hits and unclear results; the compound was inactive in the other large screens; ! = not confirmed by another sample. A selection: hits, their analogues and other compounds. The true share with any hit is near 7.2%. Unless noted, calls follow the shape of the dose curve; as a rule, active = well fitted curve in the direction sought with a large enough effect; inconclusive = small, poorly fitted or top-dose-only effect, or another doubt; inactive = no such curve, though single readings can be large; an effect the other way counts as inactive or inconclusive.

CC(=O)NCc1nc2ccccc2n1Cc1ccccc1C	none (no result: Bst PK mod, ERK AVP block)
O=C(c1noc2c1CCc1ccccc1-2)N1CCOCC1	none
COc1ccc(CNc2nc(-c3cccc(C#N)c3)nc3ccccc23)c(OC)c1	TSHR ag inconclusive, HEK293 cAMP ctrl inconclusive (no result: Bst PK mod)
CC1CCCC(NC(=O)COC(=O)Cc2cn3ccsc3n2)C1C (stereo not given)	TSHR ag inconclusive, HEK293 cAMP ctrl 32µM
CCCCCc1c(C)nc(Nc2nc(C)c3cc(OC)ccc3n2)[nH]c1=O	TSHR ag inconclusive, HEK293 cAMP ctrl 10µM
CCN1CCN(Cc2nc3c(c(=O)n(C)c(=O)n3C)n2CCc2ccccc2)CC1	TSHR ag inconclusive, HEK293 cAMP ctrl inconclusive (no result: Bst PK mod, ERK AVP block)
CC(C)CC(c1nnnn1C(C)(C)C)N1CCN(C2CCCC2)CC1 (stereo not given)	TSHR ag inconclusive, HEK293 cAMP ctrl 13µM
O=C1c2cccc(O)c2C(=O)c2c(O)cccc21	ERK AVP block inconclusive, TSHR ag inconclusive (no result: Bst PK mod, FLuc inh)
O=C(O)c1cccc(N=Nc2c(S(=O)(=O)O)ccc3c2C(=O)c2ccccc2C3=O)c1O	TSHR ag inconclusive, HEK293 cAMP ctrl inconclusive, Tau filament bind 3.2µM (no result: Bst PK mod)
CCN1c2ccccc2-c2nc3ccccc3n2C1c1ccccn1 (stereo not given)	TSHR ag inconclusive, HEK293 cAMP ctrl 16µM
O=C(NC1CCCCC1)NC1CCN(S(=O)(=O)Cc2ccccc2)CC1	none
CCNc1ncc2nc(CCc3ccccc3)c(=O)n(-c3ccccc3)c2n1	none (no result: Bst PK mod, TSHR ag)
Cc1sc2nc(SCC(=O)NCc3ccco3)n(-c3ccccc3)c(=O)c2c1C	none (no result: TSHR ag)
COc1ccc(C(C)=O)cc1COC(=O)c1ccc2c(c1)OCO2	TSHR ag inconclusive, HEK293 cAMP ctrl 32µM
O=c1[nH]ncc2ccccc12	none (no result: Bst PK mod, FLuc inh)
O=C(c1ccco1)N1CCN(S(=O)(=O)c2ccc(S(=O)(=O)NC3CCCCC3)cc2)CC1	TSHR ag inconclusive, HEK293 cAMP ctrl 1.58µM
CCNc1ncc2nc(-c3ccc(OC)cc3)c(=O)n(CCOC)c2n1	none (no result: Bst PK mod)
COc1ccc(-c2nnc(-c3ccc(N(C)C)cc3)o2)cc1	none
O=C(CCCn1c(=O)[nH]c2ccccc2c1=O)N1CCN(c2ccccn2)CC1	none (no result: Bst PK mod)
COc1cccc(-c2noc(-c3cccs3)n2)c1	Bst PK mod inconclusive, FLuc inh 10µM
O=C(Nc1ccc(OC(F)(F)F)cc1)c1cnc2n(c1=O)CCS2	none (no result: Bst PK mod, ERK AVP block)
CC(C)C12CN3CC(C(C)C)(CN(C1)C31C(=O)Nc3ccccc31)C2=O (stereo not given)	Tau filament bind 16µM (no result: Bst PK mod)
CCCC(=O)NCCc1c2n(c3ccc(OC)cc13)Cc1ccccc1-2	ERK AVP block inconclusive (no result: Bst PK mod, TSHR ag)
CC1(C)Cc2cccc(OCC(=O)Nc3ccccc3N3CCOCC3)c2O1	TSHR ag inconclusive, HEK293 cAMP ctrl 20µM
O=C(O)CCCC(=O)Nc1cccc(-c2nc3ccccc3[nH]2)c1	FLuc inh 20µM (no result: Bst PK mod)
COc1ccc(-c2nnc(SCC(=O)/C(C#N)=C(\C)N)o2)cc1	FLuc inh 5µM (no result: Bst PK mod)
O=C(c1csnn1)N1CCC2(CCN(Cc3cc(C(F)(F)F)cc(C(F)(F)F)c3)CC2)CC1	none (no result: Bst PK mod)
O=C(O)CCCNc1cc(N2CCC3(CC2)OCCO3)c2noc3c2c1C(=O)c1ccccc1-3	FLuc inh 25µM, Tau filament bind 16µM
Cc1nc2ccccc2n1S(=O)(=O)c1ccc(S(=O)(=O)N2CCCCCC2)cc1	none
C=CCOC(=O)C(C#N)c1nc2ccccc2nc1N1CCN(Cc2ccc3c(c2)OCO3)CC1 (stereo not given)	ERK AVP block inconclusive, TSHR ag inconclusive, Tau filament bind 1.3µM
N#Cc1ccc(CN2CC3(CCN(C(=O)c4cc(C(F)(F)F)cc(C(F)(F)F)c4)CC3)C2)cc1	none (no result: Bst PK mod)
CCOC(=O)C1CCN(c2nc3ccccc3nc2C(C#N)C(=O)OC(C)COC)CC1 (stereo not given)	Bst PK mod 5.6 (no result: ERK AVP block, TSHR ag, HEK293 cAMP ctrl, Tau filament bind)
O=C(Cl)c1c(Cl)cccc1Cl	none (no result: Bst PK mod, FLuc inh)
CCOC(=O)CSc1nc(N)c(C(=O)Nc2ccc(N(C)C)cc2)s1	FLuc inh 13µM (no result: ERK AVP block, TSHR ag, HEK293 cAMP ctrl, Tau filament bind)
CC(C)CCCC(C)C1CCC2C3CC=C4CC(O)CC[C@@]4(C)C3CC[C@@]12C (stereo not given in full)	none (no result: Bst PK mod, FLuc inh, TSHR ag, HEK293 cAMP ctrl, Tau filament bind)
Cc1cccn2c(=O)c3cc(C(=O)NC(C)c4ccccc4)c(=N)n(CCCn4ccnc4)c3nc12 (stereo not given)	Tau filament bind 1.3µM
COc1ccc(-c2cc(=O)c3ccccc3s2)cc1	Bst PK mod 0.88, ERK AVP block 13µM, FLuc inh 16µM, TSHR ag inconclusive, HEK293 cAMP ctrl inconclusive, Tau filament bind 25µM
COC(=O)N1CCC2(CCN(C(=O)Nc3cccc(C#N)c3)CC2)CC1	none (no result: Bst PK mod)
CC1=CC(=O)CC(C)(C)[C@@]1(O)/C=C\C(C)=C\C(=O)O	Tau filament bind inconclusive (no result: Bst PK mod, ERK AVP block)
CC1=C(C(=O)Nc2ccccc2)C(c2ccco2)C(C#N)=C(SCC(=O)OC(C)C)N1 (stereo not given)	TSHR ag inconclusive, HEK293 cAMP ctrl 20µM (no result: Bst PK mod)
CN(C)c1ccc2c(c1)OC(N)=C(C#N)C2c1cccc(F)c1 (stereo not given)	ERK AVP block inconclusive, TSHR ag inconclusive, HEK293 cAMP ctrl 31.6µM (no result: Bst PK mod)
O=C(CSc1nc2ccccc2c(=O)n1-c1ccccc1)NCc1ccco1	TSHR ag inconclusive, HEK293 cAMP ctrl 25µM
CCN(CC)c1ccc(C(=S)N2CCN(c3ccccc3)CC2)cc1	ERK AVP block 32µM, Tau filament bind 5µM
NC1=C(O)C(=O)[C@H](c2c[nH]c3ccc(OCc4ccccc4)cc23)O1	none (no result: Bst PK mod)
Cn1cccc1C(=O)N1CCC[C@@]2(CCN(c3ccccc3)C2)C1	ERK AVP block inconclusive (no result: Bst PK mod)
CCN(CC)c1ccc(NC(=O)C2CC3CCC2C3)cc1 (stereo not given)	ERK AVP block inconclusive, Tau filament bind 25µM (no result: Bst PK mod)
O=C(c1ccccc1C(=O)N1CCN(c2ccccc2)CC1)N1CCN(c2ccccc2)CC1	TSHR ag inconclusive, HEK293 cAMP ctrl inconclusive
CC(=O)OC[C@@H]1O[C@@H](O/N=C2/C[C@@H](O)[C@@H](O)[C@@H]3[C@@H]4C(=O)N(Cc5ccc6c(c5)OCO6)C(=O)[C@H]4CC[C@H]23)[C@H](OC(C)=O)[C@H](OC(C)=O)[C@@H]1OC(C)=O	none (no result: Bst PK mod, Tau filament bind)
Cc1cc(NC(=O)Nc2ccc3c(ccn3C)c2)sn1	ERK AVP block inconclusive, FLuc inh 31.6µM!, TSHR ag inconclusive (no result: Bst PK mod)
COCC(=O)N1CCC2(CC1)CCN(C(=O)NC(C)C)CC2	none (no result: Bst PK mod)
Cc1ccc(C)c(Cn2c(CO)nc3ccccc32)c1	TSHR ag inconclusive, HEK293 cAMP ctrl 25µM
Cc1nn2c(c1-c1ccccc1)NC1=C(C(=O)CCC1)C2c1cccnc1 (stereo not given)	none
